About 79,000 compounds went through this panel and 15% of them were active in at least one assay; those are over-represented in the sample as a whole. Rule as the data show it: active = growth inhibition above about 70%; inactive = the rest.
Key:
[1] = NCI Yeast Anticancer Drug Screen. Data for the rad50 strain (AID 155);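 also: 0% = growth of vehicle-only cultures of the same strain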; settings: S. cerevisiae rad50 strain growth inhibition; at 50.0 µM; hits give high values
Method in brief: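 A DNA repair-deficient yeast mutant serves as the test organism; compound-induced growth inhibition is calculated against vehicle-treated cells.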

[2] = NCI Yeast Anticancer Drug Screen. Data for the mec2-1 strain (AID 157); settings: S. cerevisiae mec2-1 strain, at 50.0 µM, hits give high values
Method in brief: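 Using mec2-1 yeast: add compound, measure growth, express inhibition versus vehicle-treated cultures.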

[3] = NCI Yeast Anticancer Drug Screen. Data for the cln2 rad14 strain (AID 165);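 also: 0% = growth equal to vehicle treated cultures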; settings: S. cerevisiae cln2 rad14 strain, at 50.0 µM, hits give high values
Method in brief: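 Yeast strain cln2 rad14, bearing defects in cell cycle control and DNA repair, serves as the test system; values reflect growth inhibition compared with vehicle.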

[4] = NCI Yeast Anticancer Drug Screen. Data for the bub3 strain (AID 167); settings: S. cerevisiae bub3 mutant strain, at 50.0 µM, hits give high values
Method in brief: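 Inhibition values come from growth of compound-treated mutant yeast normalised to vehicle-treated controls.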

[5] = NCI Yeast Anticancer Drug Screen. Data for the mlh1 rad18 strain (AID 175); settings: S. cerevisiae mlh1 rad18 strain growth inhibition; at 50.0 µM; hits give high values
Method in brief: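 Steps: expose repair-defective yeast to compound; measure growth; express inhibition against vehicle-treated controls.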

[6] = NCI Yeast Anticancer Drug Screen. Data for the sgs1 mgt1 strain (AID 161);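 also: 0% = growth of cultures given vehicle only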; settings: S. cerevisiae sgs1 mgt1 strain, at 50.0 µM, hits give high values
Method in brief: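 This yeast growth screen uses a strain with defined DNA-repair lesions; compound-treated growth is compared with vehicle-treated growth.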

Measured: growth inhibition

CC(=O)N=Cc1ccccc1O
inactive: [1] -27.8% | [2] -16% | [3] -77.7% | [4] -34.5% | [5] -20.7%

O=[N+]([O-])c1ccc(-c2nc3ncncc3[nH]2)cc1
inactive: [1] 13.2% | [2] -3.25% | [3] 13.1% | [4] 5.05% | [5] 7.25%

CC(=O)NCc1cc([N+](=O)[O-])ccc1O
inactive: [1] 11.6% | [2] 2.55% | [3] -6.2% | [4] -3.55% | [5] 5.05%

C/C(=C1\C(=O)Nc2ccccc21)c1cccnc1
inactive: [1] -8.2% | [2] -9.25% | [3] 11.3% | [4] -10.4% | [5] -7.55%

COc1cccc(N=NN2CCCC2)c1
inactive: [1] 16.2% | [2] 14.2% | [3] 20.1% | [4] 7.15% | [5] 23.4%

CC(=O)Nc1ccc(OC(C)=O)cc1
inactive: [1] 14.4% | [2] -0.85% | [3] 20.5% | [4] 2.7% | [5] 24.4%

CCCNc1nc(C)nc2[nH]c(Cc3ccccc3)c(C)c12
inactive: [1] 12.4% | [2] 11.9% | [3] 0.8% | [4] 14.8% | [5] 27.1%

Clc1ccc2sc(-c3ccccc3)nc2c1
inactive: [1] -22.8% | [2] -18.4% | [3] -23.1% | [4] 7.45% | [5] -3.6%

Cc1cc(Cl)nc2ccc([N+](=O)[O-])cc12
inactive: [1] 5.35% | [2] 6.3% | [3] -18.1% | [4] 14.2% | [5] 5.5%

N#CCC1(O)c2ccccc2-c2ccccc21
inactive: [1] -11.9% | [2] 7.45% | [3] -6.25% | [4] 1.4% | [5] 9.9%

CCCCCCCCCCCNc1ncnc2[nH]ncc12
inactive: [1] -8.6% | [2] -16.5% | [3] -0.7% | [5] 9.8%

CCSC1C(N=[N+]=[N-])C(CO)OC1n1cnc2c(N)ncnc21 (configuration not stated)
inactive: [1] 1.3% | [2] -3.2% | [3] 10.9% | [4] -2% | [5] 4.7%

CCc1ccc(OC(=O)CCl)cc1
inactive: [1] -19.4% | [2] 9.5% | [3] -28.7% | [4] -3.4%

C/C=C(/C(=O)NC(N)=O)C(C)C
inactive: [1] -3.65% | [2] 3.15% | [3] -48.3% | [4] -2.55% | [5] -2.85%

O=C(Nc1ccc2ncccc2c1)Nc1ccc2ncccc2c1
inactive: [1] 12.9% | [2] -12.8% | [3] -4.85% | [5] 21.4%

CN1C2C=CC(=O)C1C1C(=O)N(c3ccccc3)C(=O)C12 (configuration not stated)
inactive: [1] 25.2% | [2] 45.1% | [3] 31.4% | [4] 23.8% | [5] 27.1%

Nc1nc(=O)[nH]nc1SCc1ccccc1
inactive: [1] 39.2% | [2] 0.1% | [3] 2.45% | [4] 10% | [5] 10.5%

O=C(O)c1nc(Cl)c(Cl)[nH]c1=O
inactive: [1] -15.3% | [2] -29.6% | [3] -65.6% | [4] 2.5% | [5] 3.6%

CCCCCC(C(C)=O)C(C)=O
inactive: [1] -17.5% | [2] -19.6% | [3] 0.45% | [4] -15.8% | [5] -15.6%

O=C(O)c1ccc2ncc(-c3ccccc3)nc2c1
inactive: [1] 5.3% | [2] 11.7% | [3] -31.1% | [4] -7.4% | [5] 16.4%

CCNC1=CC(=O)c2ncccc2C1=O
inactive: [1] 47.9% | [2] 15.7% | [3] -8.25% | [4] 39.2% | [5] 28.4%

O=C(c1cc2ccccc2s1)c1ccccc1Cc1cccc2ccccc12
inactive: [1] 33.8% | [2] 7.25% | [3] 21.2% | [4] 5.45% | [5] -0.75%

S=c1[nH]nc2nc3c4ccccc4c4ccccc4c3nn12
inactive: [1] 53.7% | [2] 22.8% | [3] 14.2% | [4] 21.2% | [5] 25.7%

CN(C)c1ccc(Cc2ccc(N(C)C)c3cccnc23)c2ncccc12
inactive: [1] -5.45% | [2] -9.65% | [3] -13.4% | [4] 12.3% | [5] 1.4%

CCCCCCCCOc1ccc(Cl)cc1
inactive: [1] -2.95% | [2] -11.8% | [3] -35.2% | [4] -21.6% | [5] -28.9%

O=C(O)NC(c1ccccc1)C(NC(=O)c1ccccc1)c1ccccc1 (configuration not stated)
inactive: [1] -0.45% | [2] -4.1% | [3] 7.15% | [4] -7.35% | [5] 31.4%

C=CCN(CC=C)/N=N/c1nc[nH]c1C(N)=O
inactive: [1] 28.1% | [2] 8.55% | [3] 5.75% | [4] -5.55% | [5] 22.1%

Cc1cc(N(CCC#N)CCC#N)ccc1/C(N=Nc1cccc(Cl)c1)=N/NC(=O)c1cc(Cl)ccc1O
inactive: [1] 21% | [2] 4.9% | [3] 10.3% | [4] 33.6% | [5] -59.4%

O=C1c2ccccc2C(=O)N1C1(C(=O)O)CCCC1
inactive: [1] -5.3% | [2] -7.6% | [3] -27.1% | [4] -15.6% | [5] -10.4%

CC1CCCNC1C (configuration not stated)
inactive: [1] -21% | [2] -24.1% | [3] -29% | [4] -3.25% | [5] 8.25%

CCC(O)(c1ccc(OC)cc1)C(c1ccc(OCc2ccccc2)cc1)c1ccc(OCc2ccccc2)cc1 (configuration not stated)
inactive: [1] 18.9% | [6] 5.5% | [3] 10.8% | [4] -10.1% | [5] -12.9%

CCN(C)c1nc(N(C)CC)c2nc(N(C)CC)nc(N(C)CC)c2n1
inactive: [1] 1.95% | [6] 17.8% | [3] 4.5% | [4] -14.5% | [5] -65.1%

Cc1ccnc(N=C(N)Nc2cc(C)ccn2)c1
inactive: [1] 19.6% | [6] 13.1% | [3] 11.2% | [4] 6.75% | [5] 8.85%

[N-]=[N+]=Nc1ccnc2c(C(F)(F)F)cccc12
inactive: [1] -19.9% | [6] -8% | [3] -60.2% | [4] -14.3% | [5] -2.45%
